Among the test systems are DU-145 prostate; K-562 leukemia; MALME-3M melanoma; MDA-MB-231 breast; RXF 393 renal; SF-268 CNS; SF-295 CNS; SF-539 CNS; UACC-257 melanoma; M14 melanoma; HCT-15 colon; HT29 colon; SNB-75 CNS; SNB-19 CNS; U251 CNS; PC-3 prostate; SK-MEL-5 melanoma; UACC-62 melanoma; LOX IMVI melanoma; SK-MEL-28 melanoma.
What all share (assay): NCI-60 one-dose screen, 48 h (100 = growth as untreated, 0 = no growth, -100 = all killed)
Settings in all cases: 10 µM unless noted

The structures appear in SMILES notation. The panel holds about 83,000 compounds, 20% with a hit somewhere; the sample as a whole holds those more often.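 How to read the values: 0–100, growth inhibition (40 = 60% inhibited); 0, no net growth; -100 to 0, cell death (-40 = 40% of starting cells died; -100 = all dead).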 Values without a mark were called inactive. Calls of active or inactive are those of the source. Rule for the calls: active = growth percent below 10; inactive = the rest.

With `CCCCCCCCCCCCCOC(=O)c1c(C)[nH]c(/C=C2\N=C(c3ccc[nH]3)C=C2OC)c1C`, the growth in the test with DU-145 prostate was 29.3%; with K-562 leukemia, 5.53% (active); in the test on MALME-3M melanoma it was 41.8%; in the test with MDA-MB-231 breast it was 19.6%; in the test on RXF 393 renal, 27.7%; with SF-268 CNS it was 34.2%. Also, the growth in the test with SF-295 CNS is 49.9%; in the test on SF-539 CNS, 10.8%; in the test on UACC-257 melanoma, 38.7%; in the test on M14 melanoma, 1.88% (active); in the test with HCT-15 colon, 4.86% (active); with HT29 colon, 8.1% (active). Also, the growth in the test with SNB-75 CNS is 21.2%; with SNB-19 CNS, 48.1%; with U251 CNS, 23.9%; in the test on PC-3 prostate it was 27.6%; with SK-MEL-5 melanoma, -89.1% (active); in the test with UACC-62 melanoma, -19.1% (active). For the same molecule, the growth was -56.4% (active) with LOX IMVI melanoma and 30.2% with SK-MEL-28 melanoma.
Regarding `COC(=O)c1cc(Br)ccc1O`, the growth is 110% in the test on DU-145 prostate; 111% with K-562 leukemia; 102% with MALME-3M melanoma; 118% in the test with MDA-MB-231 breast; 101% in the test with RXF 393 renal; 105% in the test with SF-268 CNS. Besides, the growth in the test with SF-295 CNS was 102%; with SF-539 CNS it was 107%; with UACC-257 melanoma, 109%; with M14 melanoma it was 105%; in the test on HCT-15 colon it was 101%; in the test on HT29 colon, 103%. Also, the growth in the test with SNB-75 CNS is 91.5%; in the test on SNB-19 CNS, 108%; in the test with U251 CNS, 102%; in the test on PC-3 prostate, 94.5%; with SK-MEL-5 melanoma it was 95.2%; with UACC-62 melanoma, 102%. The growth with LOX IMVI melanoma is 94.7%; in the test on SK-MEL-28 melanoma, 107%.
As for `Cc1nc2sc(C(=O)Nc3cccc(Br)c3C)c(N)c2cc1C(O)c1ccccc1` (stereo not given), the growth was 6.13% (active) with DU-145 prostate; 6.3% (active) in the test on K-562 leukemia; 56.9% in the test on MALME-3M melanoma; 3.16% (active) with MDA-MB-231 breast; 37.9% in the test on RXF 393 renal; 16.3% in the test with SF-268 CNS. Besides, the growth is 20.5% in the test on SF-295 CNS; 1.41% (active) in the test with SF-539 CNS; 52% in the test on UACC-257 melanoma; 9.77% (active) in the test with M14 melanoma; 10.8% in the test with HCT-15 colon; 9.11% (active) with HT29 colon. Also, the growth in the test with SNB-75 CNS was 52.6%; in the test on SNB-19 CNS, 25.4%; with U251 CNS, 2.74% (active); with PC-3 prostate, 18.3%; in the test with SK-MEL-5 melanoma, -50.9% (active); in the test with UACC-62 melanoma it was 18.5%. Moreover, the growth in the test on LOX IMVI melanoma is 16.3%; in the test on SK-MEL-28 melanoma, 55.9%.
As for `Cc1ccc2nc(/C(C#N)=C(/CCCO)NC(Cc3ccccc3)C(=O)OCc3ccccc3)[nH]c(=O)c2c1` (stereo not given), the growth with DU-145 prostate was 98.4%; with K-562 leukemia, 119%; in the test on MALME-3M melanoma, 126%; in the test on MDA-MB-231 breast, 113%; with RXF 393 renal, 127%; in the test with SF-268 CNS, 102%. Further, the growth with SF-295 CNS was 98.7%; in the test with SF-539 CNS, 65.1%; in the test on UACC-257 melanoma, 121%; with M14 melanoma, 98.4%; with HCT-15 colon, 117%; in the test on HT29 colon it was 130%. Further, the growth is 113% with SNB-75 CNS; 90.4% with SNB-19 CNS; 104% in the test with U251 CNS; 115% in the test on PC-3 prostate; 73.3% with SK-MEL-5 melanoma; 99.1% with UACC-62 melanoma. For the same molecule, the growth in the test with LOX IMVI melanoma is 98.5%; in the test on SK-MEL-28 melanoma, 96.4%.
Turning to `C#CCn1cnc2cnc(Nc3cccc(NC(=O)C=C)c3)nc21`, the growth in the test on DU-145 prostate is 93.5% [6.25 µM]; with K-562 leukemia, 5.9% [6.25 µM] (active); in the test on MALME-3M melanoma it was 76.7% [6.25 µM]; in the test with MDA-MB-231 breast, 81.5% [6.25 µM]; with RXF 393 renal, 86.6% [6.25 µM]; in the test with SF-268 CNS, 84.7% [6.25 µM]. For the same molecule, the growth with SF-295 CNS is 72.4% [6.25 µM]; with SF-539 CNS, 72.3% [6.25 µM]; with UACC-257 melanoma, 61.5% [6.25 µM]; in the test on M14 melanoma, 62% [6.25 µM]; in the test on HCT-15 colon it was 91.7% [6.25 µM]; in the test on HT29 colon, 70.5% [6.25 µM]. The growth in the test on SNB-75 CNS is 86.2% [6.25 µM]; in the test with SNB-19 CNS it was 88.3% [6.25 µM]; with U251 CNS, 75.5% [6.25 µM]; with PC-3 prostate, 9.21% [6.25 µM] (active); in the test on SK-MEL-5 melanoma it was 92.4% [6.25 µM]; in the test with UACC-62 melanoma, 62.5% [6.25 µM]. Besides, the results for the growth in the test on LOX IMVI melanoma and with SK-MEL-28 melanoma were 82.7% [6.25 µM] and 82.2% [6.25 µM], respectively.
Turning to `COc1ccc(-c2nc3c(N)c(CO)cnc3s2)cc1`, the growth in the test on DU-145 prostate is 86.6%; with K-562 leukemia it was 97.2%; in the test with MALME-3M melanoma, 101%; in the test with MDA-MB-231 breast, 94.4%; in the test with RXF 393 renal, 74.7%; in the test on SF-268 CNS, 76.2%. Further, the growth with SF-295 CNS was 93.1%; in the test on SF-539 CNS, 89.7%; in the test with UACC-257 melanoma, 110%; in the test on M14 melanoma, 99.4%; in the test on HCT-15 colon, 93.8%; in the test on HT29 colon it was 97.7%. Besides, the growth with SNB-75 CNS is 82.9%; with SNB-19 CNS it was 97.2%; in the test with U251 CNS, 88.6%; in the test on PC-3 prostate it was 91.8%; in the test on SK-MEL-5 melanoma, 82.7%; in the test with UACC-62 melanoma, 92.7%. The figures for the growth in the test on LOX IMVI melanoma and with SK-MEL-28 melanoma were 81.9% and 98.5%, respectively.
As for `Cc1ccc(-c2nc(/C=C3/C(=O)Nc4ccc(F)cc43)c3ccccn23)cc1`, the growth in the test with DU-145 prostate is -23.1% (active); in the test with K-562 leukemia, 93.7%; in the test on MALME-3M melanoma, 75.8%; in the test with MDA-MB-231 breast, 91%; with RXF 393 renal it was 63.5%; in the test with SF-268 CNS, 75.6%. The growth with SF-295 CNS is 76%; with SF-539 CNS it was 82.3%; in the test with UACC-257 melanoma, 95.5%; in the test with M14 melanoma, 98.8%; in the test with HCT-15 colon it was -3.43% (active); in the test on HT29 colon it was 17.2%. In addition, the growth in the test on SNB-75 CNS is 92.2%; in the test on SNB-19 CNS it was 95%; with U251 CNS, 64.3%; in the test with PC-3 prostate, 68.1%; in the test with SK-MEL-5 melanoma, 86.7%; in the test on UACC-62 melanoma, 74.7%. The growth in the test with LOX IMVI melanoma is 63.8%; with SK-MEL-28 melanoma it was 103%.
With `COc1cc(C2C(C(=O)OCc3ccccc3)=C(C)NC(C)=C2C(=O)OCc2ccccc2)cc(OC)c1OC`, the growth in the test with DU-145 prostate was 53.9%; in the test with K-562 leukemia, 20.3%; in the test with MALME-3M melanoma it was 18%; in the test with MDA-MB-231 breast, 31.9%; with RXF 393 renal, -18.5% (active); with SF-268 CNS it was 37.6%. Also, the growth with SF-295 CNS was 15.4%; with SF-539 CNS, 41.3%; in the test with UACC-257 melanoma it was 19.5%; in the test on M14 melanoma, 21.9%; with HCT-15 colon it was 23.4%; in the test with HT29 colon, 12.3%. The growth with SNB-75 CNS was 46.2%; in the test with SNB-19 CNS, 42.5%; in the test on U251 CNS, 31.3%; with PC-3 prostate it was 9.87% (active); in the test with SK-MEL-5 melanoma, 8.07% (active); in the test on UACC-62 melanoma, 30.2%. Besides, the growth was 29.9% with LOX IMVI melanoma and 41.1% with SK-MEL-28 melanoma.

The record behind these values is PubChem BioAssay (NCI).
